From PubChem BioAssay
Shown are actives, neighbours in structure and some others; about 10% of the full set was active somewhere.
CtBP-E1A blk: CtBP/E1A binding inhibition; AlphaScreen GST-E1A/His-CtBP binding, 1536-well; hits give low values; activity change, % (test concentration not listed); 340,000 tested, 0.49% active; in the data active means activity change below about -65%; inconclusive means mostly about -30% to -63%
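AlphaScreen with 125 nM GST-E1A and 125 nM His-CtBP (5X stocks) in Tris pH 8.0, 300 mM NaCl, BSA, Tween 20, TCEP. Compounds preincubated 2 h at 37 deg C, then glutathione donor/nickel acceptor beads added for 1 h at 37 deg C in dark.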
Six1-Eya2 inh: inhibitors of human Six1/Eya2 interaction. Q15475+O00167. AlphaScreen GST-Six1/His-Eya2 binding, biochemical; hits give low values. activity change, % (concentration not given with the values). 360,000 tested, 0.56% active. AID 651725; in the data active means activity change below about -65%; inconclusive means mostly about -30% to -63%
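Six1/Eya2 binding was read as AlphaScreen signal after compounds were pinned into GST-Six1 plus His-tagged Eya2 (5X stock 250/500 nM) in pH 8.0 Tris/NaCl/TCEP buffer, beads added, then incubated 1 h, 37 C, dark.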
HP1b chromo inh: inhibitors of HP1-beta chromodomain binding to methylated histone tails. P83916. 390,000 tested, 0.56% active. AID 540317. Potency, µM (series often up to 114 µM), hits mostly inhibitors. AlphaScreen HP1-beta / biotin-H3K9me3 peptide binding; further: nearly all actives have a fitted effect of over 70% in size
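AlphaScreen: HP1-beta (50 nM) preformed 30 min with biotin-H3(1-18)K9me3 peptide (50 nM) in PBS pH 7.4, 0.01% Tween-20. Compound added for 30 min at RT, then streptavidin donor/nickel chelate acceptor beads (10 ug/mL) for 30 min.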
G9a block: G9a (human) methyltransferase inhibition; G9a H3K9 monomethylation, AlphaScreen, 2 h; Potency, µM (doses to about 102 µM), actives largely listed as inhibitors; 350,000 tested, 8.8% active; AID 504332; further: nearly all actives have a fitted effect of over 75% in size
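Enzyme 20 nM + cpd, 15 min RT; add b-H3K9 pep 500 nM / SAM 20 uM; 2 h RT; anti-H3K9me1 Ab 0.5 ug/mL + SA donor / anti-rabbit acceptor beads 20 ug/mL each, 10 min; AlphaScreen read.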
JMJD2A Tudor inh: JMJD2A Tudor domain (human) inhibition. AID 504339. 390,000 tested, 4.4% active. Potency, µM (doses to about 114 µM), most hits filed as inhibitors. AlphaScreen JMJD2A-Tudor / H3K4me3 peptide binding. O75164; further: nearly all actives have a fitted effect of over 50% in size
Target sequence (O75164 whole entry, looked up, the tested form may be a part): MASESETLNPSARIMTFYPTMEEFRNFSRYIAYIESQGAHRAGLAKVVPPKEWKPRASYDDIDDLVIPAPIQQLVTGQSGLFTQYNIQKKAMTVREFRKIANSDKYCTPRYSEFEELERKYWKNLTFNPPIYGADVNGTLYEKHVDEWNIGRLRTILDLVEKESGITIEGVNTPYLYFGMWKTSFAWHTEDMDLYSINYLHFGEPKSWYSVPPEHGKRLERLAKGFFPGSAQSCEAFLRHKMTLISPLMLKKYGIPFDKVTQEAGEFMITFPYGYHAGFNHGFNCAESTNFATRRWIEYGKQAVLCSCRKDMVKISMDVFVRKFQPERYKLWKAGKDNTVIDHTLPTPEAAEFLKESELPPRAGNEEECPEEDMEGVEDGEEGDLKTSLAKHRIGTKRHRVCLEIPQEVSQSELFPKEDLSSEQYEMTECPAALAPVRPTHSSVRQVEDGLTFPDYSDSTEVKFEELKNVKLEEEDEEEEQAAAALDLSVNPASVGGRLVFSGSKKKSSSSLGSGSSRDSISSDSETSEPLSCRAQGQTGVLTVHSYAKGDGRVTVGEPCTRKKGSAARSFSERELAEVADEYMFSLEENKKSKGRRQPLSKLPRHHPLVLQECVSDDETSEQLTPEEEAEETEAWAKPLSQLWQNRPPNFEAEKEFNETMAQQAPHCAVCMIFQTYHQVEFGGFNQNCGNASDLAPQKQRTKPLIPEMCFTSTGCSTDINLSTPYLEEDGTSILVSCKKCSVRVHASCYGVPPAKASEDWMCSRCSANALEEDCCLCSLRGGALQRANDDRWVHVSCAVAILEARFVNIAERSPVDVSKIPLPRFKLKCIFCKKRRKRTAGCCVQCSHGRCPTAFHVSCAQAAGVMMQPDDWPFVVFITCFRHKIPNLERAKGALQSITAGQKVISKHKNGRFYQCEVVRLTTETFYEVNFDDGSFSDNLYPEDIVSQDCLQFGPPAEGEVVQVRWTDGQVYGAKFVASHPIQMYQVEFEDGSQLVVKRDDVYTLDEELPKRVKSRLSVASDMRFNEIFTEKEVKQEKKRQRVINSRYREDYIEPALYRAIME
BAZ2B block: blocks human BAZ2B | Q9UIF8 | AlphaScreen BAZ2B-H3K14Ac peptide displacement | Potency, µM (doses to about 114 µM), usual class: inhibitors | 360,000 tested, 4.4% active; further: nearly all actives have a fitted effect of over 60% in size
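AlphaScreen displacement: compounds (up to 110uM) incubated 30 min at room temperature with a preformed 50 nM BAZ2B/50 nM biotinylated H3K14Ac peptide complex in PBS pH 7.4 with Tween-20. Donor and acceptor beads at 10 ug/mL final added, 20 min light-protected before reading.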
Large screens that a line does not name were inactive. Unless noted, the call rests on the fitted dose curve; in most records, active means well fitted inhibition curve with a large enough effect; inconclusive means small, poorly fitted or top-dose-only effect; inactive means no such curve, though single readings can be large or run the other way.

CC(=O)Nc1ccc(N2Cc3ccccc3C2)cc1	BAZ2B block 79µM (no result: G9a block)
O=C(/C=C/c1cccs1)Nc1scc(-c2ccccc2)c1C(=O)O	HP1b chromo inh inconclusive, G9a block 32µM, JMJD2A Tudor inh 7.1µM (no result: BAZ2B block)
CC(=O)c1ccc(S(=O)(=O)Nc2ccc(-c3ccc4nnc(C)n4n3)cc2)cc1	BAZ2B block 71µM (no result: CtBP-E1A blk)
COc1ccc(/C=N/n2c(=S)n(C)c3ccccc32)cc1OC	G9a block inconclusive, JMJD2A Tudor inh inconclusive, BAZ2B block inconclusive
O=S(=O)(NCCN1CCOCC1)c1ccc(Cl)c(Cl)c1	G9a block inconclusive (no result: CtBP-E1A blk)
Cn1c(=O)cc2c3c(c(N4CCCCC4)ccc31)C(=O)c1ccccc1-2	Six1-Eya2 inh inconclusive, HP1b chromo inh inconclusive, G9a block 14.1µM, JMJD2A Tudor inh 35.5µM, BAZ2B block 10µM (no result: CtBP-E1A blk)
CC(=O)Nc1nc(=O)c2ccccc2s1	G9a block 22µM
COCCNC(=S)Nc1ccccn1	none (no result: G9a block)
O=S(=O)(Nc1ccc(O)c(CN2CCCCC2)c1)c1ccccc1	G9a block 45µM
S=c1[nH]nc(Cn2cnc3ccccc32)n1-c1ccccc1Cl	JMJD2A Tudor inh 50µM (no result: G9a block)
O=C(NCCN1C(=O)S/C(=C\c2cccnc2)C1=O)C1=NN(c2ccccc2)C(=O)CC1	CtBP-E1A blk inconclusive, JMJD2A Tudor inh 3.5µM
COc1ccc(N2CCN(C(=O)c3cc4c(C)nc5ccccc5c4o3)CC2)cc1	CtBP-E1A blk inconclusive, HP1b chromo inh inconclusive, G9a block 50.1µM, JMJD2A Tudor inh 56.2µM
CCCc1nnc(NC(=O)c2cc(=O)c3cc(Cl)ccc3o2)s1	none (no result: CtBP-E1A blk, Six1-Eya2 inh)
O=c1[nH]cc(N=Cc2cc([N+](=O)[O-])ccc2O)c(=O)[nH]1	none (no result: CtBP-E1A blk, Six1-Eya2 inh, HP1b chromo inh, G9a block, JMJD2A Tudor inh)
COc1cc(C#Cc2c(-c3cncn3C)n(C)c3ccc(-c4cnc(OC)nc4)cc23)cc(OC)c1	JMJD2A Tudor inh inconclusive, BAZ2B block 50µM
COCCn1nnnc1C(c1ccccc1)N1CCN(c2ccccc2)CC1 (configuration not stated)	G9a block inconclusive, JMJD2A Tudor inh inconclusive, BAZ2B block 50µM
CCC(=O)Nc1ccc2c(c1)ncn2-c1ccccc1OC	G9a block 45µM
CCOC(=O)Cc1ccc(NC(=O)N2CCC(CN3CCCCCC3)CC2)cc1	G9a block inconclusive (no result: CtBP-E1A blk, Six1-Eya2 inh)
Nc1ccccc1NC1=CC(=O)CC(c2ccco2)C1 (configuration not stated)	G9a block 10µM
COCCOC(=O)c1[nH]c2c(c1C)C(=O)CC(c1ccccc1)C2 (configuration not stated)	none
CCOc1ccccc1NC(=O)C1=C(C)Nc2ncnn2C1c1ccccn1 (configuration not stated)	none (no result: CtBP-E1A blk, Six1-Eya2 inh)
Cc1noc(NS(=O)(=O)c2ccc(NC(=O)CSc3nc4c(cc3C#N)CCCC4)cc2)c1C	G9a block 25.1µM
CCc1ccccc1NC(=O)c1cc(S(=O)(=O)N(C)C)ccc1N1CCCC1	none
Cc1nc2nncn2c(Nc2ccc(F)cc2)c1C	none (no result: CtBP-E1A blk, Six1-Eya2 inh)
CCOC(=O)c1c(S(=O)(=O)N2CCCC(C(=O)Nc3ccc(C)cc3C)C2)c(C)n(CC)c1C (configuration not stated)	none (no result: CtBP-E1A blk, Six1-Eya2 inh)
Cc1cccc2c1NC(=O)/C2=C\C(=O)c1cccs1	G9a block inconclusive
CCOC(=O)CSc1ccc(C(=O)N2CCN(C)CC2)cc1[N+](=O)[O-]	G9a block 45µM
C=CCn1c(SCC(=O)c2ccc(O)c(O)c2)nnc1-c1cccc(Cl)c1	JMJD2A Tudor inh inconclusive, BAZ2B block 50µM
CCN(CC)C1CC(=O)N(c2cccc(Cl)c2)C1=O (configuration not stated)	G9a block 8.9µM
O=C(NNC(=O)c1cccnc1)NC1CCCCC1	none (no result: CtBP-E1A blk)
CCC1C/C(=C/c2ccco2)C(=O)/C(=C/c2ccco2)C1 (configuration not stated)	G9a block 31.6µM, BAZ2B block 28.2µM (no result: CtBP-E1A blk, Six1-Eya2 inh, HP1b chromo inh, JMJD2A Tudor inh)
O=C(NC(=S)Nc1ccccn1)c1ccccc1	G9a block 50µM (no result: CtBP-E1A blk)
Cc1noc(NS(=O)(=O)c2ccc(NC(=O)c3cccc(S(=O)(=O)N(C)c4ccccc4)c3)cc2)c1C	none (no result: G9a block, BAZ2B block)
CCc1ccc2c(c1)/C(=C/C(=O)c1cccs1)C(=O)N2	G9a block 11µM, JMJD2A Tudor inh 13µM, BAZ2B block 11µM
Cc1cc(Cc2cc(C)c(N)cc2C)c(C)cc1N	BAZ2B block 35µM (no result: G9a block)
CN(C)CCCN(C(=O)COc1ccccc1)c1nc2ccc(Cl)cc2s1	G9a block inconclusive (no result: BAZ2B block)
CCc1nn(CC(=O)NCCc2ccc(OC)c(OC)c2)c(=O)c2cc3occc3n12	none (no result: CtBP-E1A blk, Six1-Eya2 inh)
Cc1cccc(C)c1NC(=O)CN(C)C(=O)CCc1nc2sc3c(c2c(=O)[nH]1)CCCC3	BAZ2B block inconclusive
CCOC(=O)c1cc(-c2ccc(C)cc2)n(CCC(=O)Nc2cc(Cl)ccc2C)c1C	none (no result: CtBP-E1A blk, Six1-Eya2 inh)
O=C(O)c1ccc2nc(-c3ccco3)c(-c3ccco3)nc2c1	Six1-Eya2 inh inconclusive, HP1b chromo inh inconclusive, JMJD2A Tudor inh 25µM, BAZ2B block 10µM
CCOc1cc(C2c3c(oc4ccc(F)cc4c3=O)C(=O)N2Cc2ccco2)ccc1O (configuration not stated)	none (no result: CtBP-E1A blk, Six1-Eya2 inh)
N#Cc1cc2c(OCC(O)CN3CCN(C(c4ccccc4)c4ccccc4)CC3)cccc2[nH]1 (configuration not stated)	none (no result: CtBP-E1A blk, Six1-Eya2 inh, HP1b chromo inh, JMJD2A Tudor inh, BAZ2B block)
CCc1cccc(NC(=O)CSc2nncn3c2cc2sccc23)c1	none (no result: CtBP-E1A blk, Six1-Eya2 inh)
C=C(C)Cn1c(=O)c2c(nc3n2CCN3c2ccc(F)cc2)n(C)c1=O	G9a block inconclusive (no result: CtBP-E1A blk, Six1-Eya2 inh)
CCOC(=O)NCc1ccc2c(c1)cc(C)n2C	none
O=C(O)c1ccc(CNc2ncnc3nc[nH]c23)cc1	none (no result: CtBP-E1A blk, Six1-Eya2 inh, G9a block, BAZ2B block)
COc1ccc(-c2cc(C)no2)cc1S(=O)(=O)Nc1c(C)cc(C)cc1C	none (no result: CtBP-E1A blk, Six1-Eya2 inh)
CCOc1ccccc1N1CCN(C(=O)c2ccccc2SCC(=O)N2CCCC2)CC1	G9a block inconclusive
